This is an account of results in ChEMBL document CHEMBL3433997, “St. Jude Leishmania screening dataset” (2016).

Holding throughout (format): functional
The target in assay [1] is Solute carrier family 2, facilitated glucose transporter member 1 (Homo sapiens) (UniProt P11166). In words: ST_JUDE_LEISH: Cytotoxicity at 2uM final concentration against transgenic Leishmania Mexicana promastigotes LmGLUT1 that are glucose transport deficient and complemented with the human glucose transporter GLUT1. Activity is measured by DNA content using SYBR green in vitro.

For assay [2], the target named is Hexose transporter 1 (Plasmodium falciparum) (UniProt O97467). Description: ST_JUDE_LEISH: Cytotoxicity at 2uM final concentration against transgenic Leishmania Mexicana promastigotes LmPfHT that are glucose transport deficient and complemented with the Plasmodium falciparum hexose transporter. Activity is measured by DNA content using SYBR green in vitro.
Assay [3] addresses Glucose transporter (Leishmania mexicana) (UniProt O61059). In words: ST_JUDE_LEISH: Cytotoxicity at 2uM final concentration against transgenic Leishmania Mexicana promastigotes LmGT2 that are glucose transport deficient and complemented with the L. Mexicana glucose transporter 2. Activity is measured by DNA content using SYBR green in vitro.

The structures appear in SMILES notation.

Solute carrier family 2, facilitated glucose transporter member 1 (Homo sapiens), sequence (P11166 whole entry): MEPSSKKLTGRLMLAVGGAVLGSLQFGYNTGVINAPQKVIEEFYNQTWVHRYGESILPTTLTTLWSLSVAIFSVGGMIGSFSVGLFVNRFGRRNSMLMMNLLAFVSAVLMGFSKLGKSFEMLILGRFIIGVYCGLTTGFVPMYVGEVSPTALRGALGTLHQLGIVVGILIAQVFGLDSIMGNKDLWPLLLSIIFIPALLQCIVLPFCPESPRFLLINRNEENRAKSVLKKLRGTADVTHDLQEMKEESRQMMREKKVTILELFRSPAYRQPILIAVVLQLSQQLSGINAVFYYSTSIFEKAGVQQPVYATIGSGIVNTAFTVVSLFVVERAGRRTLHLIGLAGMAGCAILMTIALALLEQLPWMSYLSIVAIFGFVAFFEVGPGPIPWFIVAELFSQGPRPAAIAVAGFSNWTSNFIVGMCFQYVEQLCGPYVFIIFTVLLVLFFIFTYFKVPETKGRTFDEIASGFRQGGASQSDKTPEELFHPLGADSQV

The inhibition is the change of the read-out against control, counted positive when it falls. `CCc1cn2c3c(cc(C(=O)N[C@@H](Cc4cc(F)cc(F)c4)[C@H](O)CNC4CCCCC4)cc13)N(C)S(=O)(=O)CC2`: the inhibition is 0.79% in assay [1], 0.2% in assay [2] and -2.62% in assay [3].

In the case of `Nc1c2c(nc3ccc(C(=O)Nc4ccc(Br)cc4)cc13)CCCC2`, the inhibition was determined as 5.71% in assay [1], 6.08% in assay [2] and 2.67% in assay [3].

For `CCOc1ccc2[nH]c(C)cc(=NN=Cc3cccnc3)c2c1`, the inhibition in assay [1] is 8.63%; in assay [2] it was 6.06%; in assay [3], 7.76%.

In the case of `COCCNCc1ccc(-c2cccc(CNc3ccc(OC)cc3)c2)cc1`, the inhibition was determined as 11.3% in assay [1], 8.16% in assay [2] and 5.16% in assay [3].

Consider `CCCN1CCN(c2ccccc2NS(=O)(=O)c2ccc(C(=O)Nc3ccc(Cl)cc3)cc2)CC1`, for which the inhibition in assay [1] is 2.67%; in assay [2], 3.32%; in assay [3], -1.54%.

For `CCN(CCC1(c2ccc(Cl)c(Cl)c2)CN(C(=O)c2cc(OC)c(OC)c(OC)c2)CCO1)C1CC2c3ccccc3CC21` (stereo not given), the inhibition in assay [1] was -0.68%; in assay [2] it was 1.17%; in assay [3], -0.3%.

For `Cc1[nH]c(C)c(-c2ccc(OCc3ccc(F)cc3)cc2)c(=O)c1Br`, the inhibition in assay [1] was 0.17%; in assay [2] it was -1.87%; in assay [3] it was -1.56%.

In the case of `O=C(Nc1ccc(F)c(Cl)c1)c1cc([N+](=O)[O-])cc2cn[nH]c12`, the inhibition is -0.64% in assay [1], -0.66% in assay [2] and -2.22% in assay [3].

Regarding `N#Cc1ccc(-c2ccc(C(=O)NCCCCN3CCC(c4cn(CCCO)c5ccccc45)CC3)cc2)cc1`, the results for the inhibition in assay [1], in assay [2] and in assay [3] were 2%, 1.61% and 1.21%, respectively.

On to `FC(F)(F)COc1ccc2ccccc2c1CCNCCCCNCCc1c(OCC(F)(F)F)ccc2ccccc12`, for which the figures for the inhibition in assay [1], in assay [2] and in assay [3] were 105%, 103% and 107%, respectively.

For the molecule `c1cc(Nc2nccc(-c3cnn4ncccc34)n2)cc(-c2cnco2)c1`, the figures for the inhibition in assay [1], in assay [2] and in assay [3] were 35.9%, 45.8% and 63.1%, respectively.

`CCN1CCN(c2cc(C)c3cc(NC(=O)c4ccc(N(CC)CC)cc4)ccc3n2)CC1`: the inhibition in assay [1] is -0.29%; in assay [2], 2.18%; in assay [3] it was -3.38%.

For the molecule `OC(CN(Cc1ccccc1)Cc1ccccc1)Cn1c2ccc(Cl)cc2c2cc(Cl)ccc21` (stereo not given), the results for the inhibition in assay [1], in assay [2] and in assay [3] were -0.34%, 0.27% and 1.37%, respectively.

Consider `CCN(CC)CCN(Cc1ccc(-c2ccc(C(F)(F)F)cc2)cc1)C(=O)Cn1c(CCc2ccc(F)c(F)c2F)nc(=O)c2cccnc21`, for which the results for the inhibition in assay [1], in assay [2] and in assay [3] were 0.59%, 0.44% and -0.8%, respectively.

Regarding `Cc1cc(C)c(NC(=O)N[C@H]2CCN(CCCCCNC(=O)/C=C/c3ccc(Cl)c(Cl)c3)C2)c(C)c1`, the inhibition in assay [1] is -0.8%; in assay [2], -0.95%; in assay [3], 1.3%.

As to `Clc1cccc(C=NNc2nc(=Nc3ccccc3)[nH]c(=Nc3ccccc3)[nH]2)c1`, the inhibition is 8.44% in assay [1], 5.13% in assay [2] and 3.05% in assay [3].

As to `NC(=O)c1cccc(CN2Cc3ccccc3OC3(CCN(Cc4c[nH]c5cnccc45)CC3)C2)c1`, the figures for the inhibition in assay [1], in assay [2] and in assay [3] were 0.63%, 1.28% and 0.09%, respectively.

With `O=C(CNc1ccncc1)c1c[nH]c2ccccc12`, the inhibition stood at 0.52% in assay [1], 2.3% in assay [2] and 0.74% in assay [3].

As for `CN(C)CCOc1ccc2c(=O)cc(CCc3cccc(F)c3F)n(CC(=O)N(C)Cc3ccc(-c4ccc(C(F)(F)F)cc4)cc3)c2c1`, the inhibition in assay [1] is -1.05%; in assay [2], -0.55%; in assay [3], 0.06%.

With `Cc1ccc2[nH]c(-c3ccc(C=CC(=O)NC4CCN(Cc5ccccc5)CC4)cc3)nc2c1`, the inhibition in assay [1] is 2.64%; in assay [2] it was 3.29%; in assay [3], 5.84%.

As for `COc1ccc(CNc2nc(Nc3cccc(C#N)c3)nc(Nc3cccc(C#N)c3)n2)cc1Cl`, the inhibition in assay [1] is 3.25%; in assay [2], 0.95%; in assay [3] it was -1.38%.

Take `O=c1[nH]c2c(cc1CNC1CCCCC1)c(-c1ccc(F)cc1)nn2-c1ccccc1`: the inhibition in assay [1] is -1.4%; in assay [2], -1.47%; in assay [3], 0.4%.

With `CN1CCC(N(Cc2ccc(-c3ccc(Cl)cc3)cc2)C(=O)Cn2c(CCc3cccc(F)c3F)cc(=O)c3ccccc32)CC1`, the values for the inhibition in assay [1], in assay [2] and in assay [3] were 8.97%, 3.73% and 8.07%, respectively.

Turning to `NC(=O)C1CCN(Cc2ccc(-c3ccc(-c4nc5cc(C(F)(F)F)ccc5[nH]4)s3)cc2)CC1`, the figures for the inhibition in assay [1], in assay [2] and in assay [3] were 4.68%, 3.12% and 4.69%, respectively.

On to `CCOc1cc(Cc2cnc(N)nc2N)cc(OCC)c1O`, for which the values for the inhibition in assay [1], in assay [2] and in assay [3] were 1.1%, 1.86% and -1.21%, respectively.

For `CN1CCN(C(=O)CN2CCC3(CCC2=O)NC(=O)c2ccccc2O3)CC1` (stereo not given), the inhibition in assay [1] stood at 3.76%; in assay [2], 5.1%; in assay [3], 3.13%.

On to `c1ccc2cc3c(Nc4ccc(N5CCCCCC5)cc4)ccnc3cc2c1`, for which the inhibition in assay [1] stood at 0.03%; in assay [2], 0.23%; in assay [3], 0.24%.

Regarding `CC1CCC2(CC1)N=C(N)N=C(N)N2OCc1cc2ccccc2c2ccccc12` (stereo not given), the figures for the inhibition in assay [1], in assay [2] and in assay [3] were 3.83%, 2.5% and 2.97%, respectively.

For `CC(C)CNCc1cccc(-c2cccc(CNCCCN3CCN(C)CC3)c2)c1`, the inhibition in assay [1] worked out at 2.03%; in assay [2], 0.17%; in assay [3], 4.44%.

In the case of `Cc1ccc(F)c(OC2CCN(c3ccc(C(=O)NC4CC4)cn3)CC2)c1`, the inhibition in assay [1] is 0.56%; in assay [2] it was 1.76%; in assay [3], -3.52%.

For `CC(O)C1CCCCN1C(=O)c1ccc(-c2ccc(-c3nc4ccccc4[nH]3)s2)cc1` (stereo not given), the figures for the inhibition in assay [1], in assay [2] and in assay [3] were -1.19%, -3.15% and -1.69%, respectively.

`Cc1cccc2nc(-c3cccc(-c4ccc(NC(=O)NC(C)C)cc4)c3)[nH]c12`: the inhibition in assay [1] was 0%; in assay [2], 2.42%; in assay [3], -0.9%.

As to `O=C(Nc1cc(Oc2ccc(O)cc2)cc([N+](=O)[O-])c1)c1cc(-c2ccc(F)cc2)no1`, the inhibition in assay [1] is 2.24%; in assay [2], -1.36%; in assay [3], 1.6%.

On to `CCOC(=O)c1ccc(NC(=O)Nc2ccc(-c3cccc(-c4nc5cc(F)ccc5[nH]4)c3)cc2)cc1`, for which the inhibition amounted to 2.36% in assay [1], 2.86% in assay [2] and 1.54% in assay [3].

With `ON=C1CCc2cc(-c3nc(-c4ccc(OCCN5CCCCC5)cc4)[nH]c3-c3ccncc3)ccc21`, the inhibition was -1.78% in assay [1], -1.49% in assay [2] and -1.7% in assay [3].
